# rCAG RNA binder = molecules binding r(CAG) RNA repeats | actives 1.3% (n = 370,000) | r(CAG) RNA repeat, TO-PRO-1 dye displacement fluorescence | inhibition, % at 3 µM;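 active means inhibition above the plate cutoff, the mean of all test compounds on that plate plus 3 SD, cut at about 35% in these data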;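 further: 0% = DMSO alone and 100% = 100 µM mitoxantrone as full dye displacement; higher means more dye released from RNA so lower well fluorescence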
# MPTP block = inhibitors of mitochondrial permeability transition pore. AID 602449. inhibition, % at 10 µM. isolated mouse mitochondria, Ca2+ swelling absorbance, 30 min. actives 1.4% (n = 360,000);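 active means inhibition of 50% or more, scaled per plate between neutral and stimulator controls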;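 further: 0% = DMSO wells given calcium and 100% = 1 mM EGTA wells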
# ADAM17 inh = inhibitors of human ADAM17 | recombinant ADAM17, EDANS/DABCYL FRET peptide cleavage | AID 720648 | actives 0.83% (n = 370,000) | P78536 | inhibition, % at 6.95 µM;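 active means inhibition above the mean of compounds lying between control limits plus 3 SD, set per campaign, cut at about 8.5% in these data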;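 further: 0% = DMSO-only wells as the low control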
# KLK7 zymogen act = activators of human kallikrein-7 zymogen; P49862; purified proKLK7, EDANS-DABCYL substrate fluorescence; 100% is mature enzyme control, 0% vehicle; activation, % at 7 µM; actives 0.9% (n = 370,000); AID 652039;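 active means activation above the mean of all tested compounds plus 3 SD, computed per campaign excluding outliers beyond control limits, cut at about 13% in these data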
# ADAM10 inh = inhibitors of human ADAM10 | O14672 | recombinant ADAM10, EDANS/DABCYL FRET peptide cleavage, 3 h | inhibition, % at 7 µM | actives 0.62% (n = 370,000);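 active means inhibition above a per-campaign cutoff equal to the mean of compounds falling between control-based bounds plus 3 SD, cut at about 20% in these data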;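 further: 0% = DMSO wells while the 100% control is not disclosed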
# Pemphigus Ab inh = inhibitors of pemphigus antibody binding to human desmoglein-3. P32926. binding (percent of control), % at 10 µM. actives 0.48% (n = 310,000). DSG3-coupled beads, scFv-anti-DSG3-GFP binding, flow cytometry; active compounds read low;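 active means binding more than 3 SD below its plate's average and above zero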;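 further: hits lower antibody fragment binding to DSG3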
# Target sequence (P32926 whole entry, looked up, the tested form may be a part): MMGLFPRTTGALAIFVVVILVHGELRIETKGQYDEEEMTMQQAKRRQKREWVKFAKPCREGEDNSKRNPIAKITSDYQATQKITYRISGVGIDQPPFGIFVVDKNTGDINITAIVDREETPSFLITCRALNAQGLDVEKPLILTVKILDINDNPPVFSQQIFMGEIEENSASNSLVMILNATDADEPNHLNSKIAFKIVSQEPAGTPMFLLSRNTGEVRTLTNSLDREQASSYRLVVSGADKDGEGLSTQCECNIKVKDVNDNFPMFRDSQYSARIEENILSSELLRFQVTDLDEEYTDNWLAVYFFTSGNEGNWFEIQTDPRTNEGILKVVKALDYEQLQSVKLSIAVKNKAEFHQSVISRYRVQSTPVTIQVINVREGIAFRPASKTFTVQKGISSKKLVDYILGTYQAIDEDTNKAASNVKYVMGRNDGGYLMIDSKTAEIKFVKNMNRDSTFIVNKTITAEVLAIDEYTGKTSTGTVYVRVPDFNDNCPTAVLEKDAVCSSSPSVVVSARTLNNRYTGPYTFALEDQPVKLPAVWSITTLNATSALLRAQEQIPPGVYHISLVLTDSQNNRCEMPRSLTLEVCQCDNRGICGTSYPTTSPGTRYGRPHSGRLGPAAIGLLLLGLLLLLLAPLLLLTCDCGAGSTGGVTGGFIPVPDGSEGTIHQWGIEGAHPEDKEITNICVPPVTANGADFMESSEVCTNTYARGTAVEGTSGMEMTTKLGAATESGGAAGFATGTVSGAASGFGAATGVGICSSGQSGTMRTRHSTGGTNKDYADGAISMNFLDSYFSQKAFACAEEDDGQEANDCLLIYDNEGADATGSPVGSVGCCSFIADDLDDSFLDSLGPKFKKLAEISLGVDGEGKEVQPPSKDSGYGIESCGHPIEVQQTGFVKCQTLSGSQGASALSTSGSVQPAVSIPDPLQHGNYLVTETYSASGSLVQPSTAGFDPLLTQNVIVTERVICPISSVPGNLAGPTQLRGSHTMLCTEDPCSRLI
# * marks the source's active call; other numbers are inactive results; nt = no result shown. A selection: hits, their analogues and other compounds. The true share with any hit is near 4.7%.
SMILES,rCAG RNA binder,MPTP block,ADAM17 inh,KLK7 zymogen act,ADAM10 inh,Pemphigus Ab inh
N#Cc1ccsc1NC(=O)COC(=O)c1ccc2ccccc2c1,20,-1,-9,1,-28,63*
Cc1cc(C)c2c(c1)NC(C(=O)O)C1CC=CC21 (stereo not drawn),58*,2,-7,-1,-9,102
CCOc1ccc(NC(=O)CSc2ncc(-c3ccc(F)cc3)n2Cc2ccco2)cc1,-2,8,2,0,18,98
CC1=NC2=CC=CC3=NC(C(Cl)(Cl)Cl)=NC(=N1)N23,2,nt,-14,-1,-53,nt
CN(/N=C\c1ccc(O)c(O)c1)c1nc(-c2ccccc2)cc(-c2ccccc2)n1,29,8,-8,0,-47,54*
NC(=O)c1ccsc1NC(=O)COC(=O)CCc1ccccc1,4,0,2,0,7,102
CC1=C(C(=O)N2CCCCCC2)CC(CC(=O)NCCCN(C)C)C(=O)N1Cc1ccccc1 (stereo not drawn),4,0,-6,0,-12,nt
Cc1c([N+](=O)[O-])cc(C(=O)Nc2ccc(NC(=O)c3ccco3)cc2)cc1[N+](=O)[O-],4,2,-6,0,2,96*
O=C(Cn1nnc(-c2ccc(N3CCOCC3)cc2)n1)OC1CCCCC1,0,0,-5,0,-2,60*
Cc1ccc(NC(=S)c2nc3ccccc3[nH]2)c(C)c1,3,0,8.9*,0,6,99
CC(/C=C1\SC(=O)N(CCCC(=O)O)C1=O)=C\c1ccccc1,10,0,2,0,8,102
Cc1nc(SCC(=O)Nc2ccc(CN3CCCC3)cc2)c2c(C)c(C)sc2n1,3,-1,1,1,9,110
COC(=O)C1=C(C)NC(C)=C(C(=O)OC)C1c1cn(-c2ccccc2)nc1-c1ccco1,8,3,-27,55*,-139,100
CCOC(=O)c1c(S(=O)(=O)N2CCCC(C(=O)Nc3ccc(C)cn3)C2)c(C)n(C)c1C (stereo not drawn),-4,-1,1,0,10,nt
CCCCNC(=O)C1=C(N)C(C(=O)Nc2ccc(C)c(S(=O)(=O)N3CCCCC3)c2)SC1=Nc1ccc(C)cc1C (stereo not drawn),15,10,16*,-1,40*,89
O=c1sc(N2CCN(c3ccc(F)cc3)CC2)nc2ccsc12,1,1,-4,0,-12,79*
O=c1[nH][nH]c2c1[C@@H](c1ccc(F)cc1)O[C@H](CCc1ccccc1)C2,14,0,8,0,19,nt
O=C1CS/C(=N/N=C/c2cccs2)N1Cc1ccc(F)cc1,1,47,2,1,3,70*
CCOC(=O)c1c(-c2ccc(OC)cc2)csc1NC(=O)CSc1nnc(C)c(=O)[nH]1,63*,0,1,0,-6,100
O=C(O)c1cccc(Cn2c(Cl)c(/C=N/NC(=O)c3cc4ccccc4cc3O)sc2=O)c1,77*,2,-1,0,2,96
COc1cccc(N/C=C(\C#N)c2ccc(OCCCF)cc2)c1,0,0,5,-1,4,73*
CC(C)c1[nH]nc2c1C(c1ccccc1)N(Cc1ccccc1)C2=O (stereo not drawn),-1,nt,-6,1,-17,nt
COc1ccc(N2CC(O)=C(c3nc(-c4ccccc4)cs3)C2=N)cc1,0,3,-2,-1,1,43*
Nc1[nH]c(C(=O)c2ccc(Br)cc2)c(-c2ccncc2)c1C(=O)c1ccccc1,1,nt,-4,0,-13,nt
CC(=O)N(Nc1ccccc1)c1ccccc1,-2,1,-6,0,-8,67*
SMILES,rCAG RNA binder,MPTP block,ADAM17 inh,KLK7 zymogen act,ADAM10 inh,Pemphigus Ab inh
N#Cc1cc(Sc2ccccn2)c(Sc2ccccn2)cc1C#N,3,-2,-2,0,2,73*
Cc1cc(C)c(C#N)c(SCCS(=O)(=O)c2ccc(Cl)cc2)n1,5,5,-6,0,1,88
COc1ccccc1NC(=O)Nc1nc(CC(=O)NCc2ccccn2)cs1,-1,1,1,0,-8,105
N#Cc1c(NC(=O)CCN2C(=O)c3ccccc3C2=O)oc(-c2ccccc2)c1-c1ccccc1,9,0,-7,0,-6,101
CC(=O)Nc1ccc(C(=O)N2CCCC(c3cc(C(=O)Nc4ccccc4)no3)C2)cc1 (stereo not drawn),-2,-1,-1,0,0,nt
O=C(CN1N=C(C(F)(F)F)CC1(O)c1ccc([N+](=O)[O-])cc1)c1ccccc1 (stereo not drawn),0,2,-2,0,7,nt
COc1ccc(NC(=O)Nc2ccccc2SC)c(OC)c1,-8,1,-1,0,-4,-6.3*
O=C(Cn1c(-c2cncs2)nc2ccccc21)N1CCCCC1,0,nt,-4,0,-6,nt
COc1cc(C(=O)N/C(=C\c2cn(C)c3ccccc23)C(=O)NCCN2CCOCC2)cc(OC)c1OC,0,0,-3,1,-1,nt
Cc1cccn2c(CN3CCCC(c4ccccc4)C3)c(C(=O)N3CCOCC3)nc12 (stereo not drawn),-9,0,1,0,-2,93
CCn1c(SCC(=O)n2c(C)c(C)c3ccccc32)nnc1-c1ccco1,4,3,-3,0,5,79*
CCOC(=O)c1cc(-c2ccc(/C=C3/C(=O)N(c4ccc(C(=O)O)cc4)N=C3C)o2)ccc1Cl,4,3,-2,0,1,63*
Cc1nn(CC(=O)N2CCCC2)c(=O)c2cc3cc(F)ccc3n12,1,0,-14,1,-48,101
CCOC(=O)C1=C(C)NC2=C(C(=O)CCC2)C1c1cccs1 (stereo not drawn),-3,1,-28,3,-86,100
NS(=O)(=O)c1cccc(NC(=O)CSc2nc3ccc(Cl)cc3[nH]2)c1,8,1,3,0,9,105
COc1cc(OC)c2c(O)c3c(c(-c4c5c(c(O)c6c(OC)cc(OC)cc46)CO[C@@H](C)[C@H]5O)c2c1)[C@H](O)[C@H](C)OC3,nt,2,nt,nt,nt,74*
COc1cc(/C=C2/C(=O)NN(c3ccc(Cl)cc3)C2=O)ccc1OC(=O)c1ccco1,76*,7,5,0,7,100
CC(=O)CC[C@@H]1CC[C@]2(CCCN(C(=O)C(C)(C)C)C2)O1,-1,nt,-2,0,-4,nt
O=C(CN1C(=O)/C(=C\c2ccco2)SC1=S)Nc1ccc(O)cc1C(=O)O,88*,-2,-5,1,-1,101
Cc1ccc(NC(=O)CC2SC(=O)N(c3ccccc3)C2=O)cc1 (stereo not drawn),37*,-2,-2,0,5,74
O=C1Nc2ccc(Br)cc2/C1=N\N=C\C1=C(N2CCOCC2)C(=C/c2ccccc2)/CC1,9,13,-6,0,-15,86*

# Screening data as filed in PubChem BioAssay.
